The campaign covered roughly 190,000 compounds. About 4,000 (2.1%) were called active. No stated cut-off is given here; in the data, active means inhibition above about 58%; inactive means the rest, inconclusive results apart; tested in S. cerevisiae. For the sample, actives were picked, then their nearest neighbours and some compounds at random.
Experiment: growth inhibition of WT strain, primary screen, mitochondrial fusion inhibitor project, WT and mutant strains, chemical genetic (AID 1362)
Conditions: mitochondrial fusion phenotypic screen, at 10 µM
[1] = WT strain, growth inhibition, stronger effect = higher value

Row | Compound | inhibition [1] | inhibition (mutant strain inhibition) [%]
1 | CCc1nnc(NS(=O)(=O)c2ccc(N=Cc3c(C)[nH]n(-c4ccc(C)cc4)c3=O)cc2)s1 | 40.8% (inactive) | 28.3
2 | O=C1NC(Nc2nc3ccccc3s2)(C(F)(F)F)C(=O)N1C1CCCCC1 (stereo not given) | 68.5% (active) | 15.8
3 | CCOc1ccc(/C=C(/NC(=O)c2ccccc2)C(=O)NCCC(=O)O)cc1 | -9.33% (inactive) | 4.17
4 | CCC(C)(C)NC(=O)CN(C(=O)C(=O)Nc1ccc2c(c1)OCCO2)C(C)(C)CC | -7.46% (inactive) | 6.56
5 | O=c1cc(CSc2ccc(Cl)cc2)nc(N2CCOCC2)[nH]1 | 10.4% (inactive) | -7.43
6 | COCC(C)NC(=O)CSc1nc2nn(-c3ccccc3)c(=O)c-2c2n1CCCCC2 (stereo not given) | 0.91% (inactive) | -15.1
7 | COc1ccc(C(=O)Nc2ccc(N3CCC(C)CC3)cc2)cc1Br | -5.4% (inactive) | 7.51
8 | Cc1ccccc1NC(=S)N(CCCN1CCOCC1)Cc1cccs1 | 20.9% (inactive) | -3.99
9 | Cc1ccc2nc(C)cc(N/N=C/c3ccc(F)cc3)c2c1 | 6.16% (inactive) | 21
10 | Cc1cc(/C=N/NC(=O)c2cccnc2)c(C)n1CC(C)C | -2.78% (inactive) | -1.44
11 | Cc1occc1C(=O)N1CCCc2ccccc21 | -3.43% (inactive) | -8.66
12 | c1ccc(C2c3[nH]c4ccccc4c3CCN2Cc2cccn2-c2cccnc2)nc1 (stereo not given) | -2.92% (inactive) | -2.59
13 | Cc1ccc(Cn2c(NC(=O)c3ccco3)nc3ccccc32)cc1 | 92.4% (active) | -2.81
14 | C=CCNC(=S)NNC(=O)c1ccc(Br)o1 | -3.81% (inactive) | 3.41
15 | COc1ccc(CN(C)C(=S)Nc2ccc(Cl)cc2Cl)cc1 | 22.4% (inactive) | 21.9
16 | COc1ccc(NC(=O)c2nc(-n3nc(C)cc3C)ccc2Cl)cc1Cl | 5.72% (inactive) | -16.9
17 | C=CCN(CC=C)CCOc1ccccc1[N+](=O)[O-] | 1.42% (inactive) | 1.87
18 | Cn1c(=O)c2c(nc(SCC(=O)Nc3ccccc3N3CCCCC3)n2C)n(C)c1=O | 12.6% (inactive) | -10.4
19 | CCCCCC(O)c1cccc(OCc2ccc3ccccc3n2)c1 (stereo not given) | 77.5% (active) | 12.2
20 | COCCNC(=S)N(Cc1cccnc1)Cc1ccc(OC)c(OC)c1 | 0.04% (inactive) | 0
21 | c1ccc2sc(NN=C3CCCC3)nc2c1 | 1.96% (inactive) | -13.6
22 | O=C(Nc1ccccc1)/C(=C/c1ccc([N+](=O)[O-])cc1)NC(=O)c1ccccc1 | -0.76% (inactive) | -8.51

Row | Compound | inhibition [1] | inhibition (mutant strain inhibition) [%]
23 | CCn1nccc1C(=O)Nc1ccc(Cl)c(Cl)c1 | 27.7% (inactive) | 28.1
24 | O=C(NC(=S)Nc1cccc(-c2ccc(CO)o2)c1)c1cccs1 | 6.13% (inactive) | 12.3
25 | COC(=O)C1=C(C)N(C(C)c2ccccc2)C(=O)/C1=C\c1ccco1 (stereo not given) | 58.3% (active) | -4.58
26 | O=C(Nc1ccccc1N1CCCCC1)c1ccc2nccnc2c1 | 26.1% (inactive) | 32.9
27 | COC(=O)Cc1ccc(Oc2ncc(C(F)(F)F)cc2Cl)cc1 | 13.6% (inactive) | 17.5
28 | COC(=O)CNC(=O)c1ccc(OC2CCN(C(=O)C3CC3)CC2)cc1 | 1.17% (inactive) | 10.2
29 | CN(C)CCSc1nc(N)c2c3c(sc2n1)COC(C)(C)C3 | -20.9% (inactive) | -1.39
30 | Cc1nc(NCCN)c(C#N)c2c1COC(C)(C)C2 | 24.4% (inactive) | 10.2
31 | COc1ccc(C(=O)CN(C(=O)c2ccc(Cl)cc2)N2C(=O)c3ccccc3C2=O)cc1 | 6.73% (inactive) | 27.8
32 | NS(=O)(=O)c1ccc(NC(=S)Nc2ccc(Br)c(Cl)c2)cc1 | 82.6% (active) | 54.2
33 | COc1ccc(-c2nn(-c3ccccc3)cc2C(=O)Nc2nccs2)cc1OC | 26.6% (inactive) | -2.08
34 | Cc1ccc(NC(=O)CN2CCC(C(N)=O)CC2)cc1[N+](=O)[O-] | -8.61% (inactive) | -3.52
35 | CC(=O)c1cnc(-c2ccccc2)s1 | 3.8% (inactive) | -4.54
36 | Cc1ccc(NCc2n[nH]c(=S)n2-c2ccccc2)cc1Cl | -7.14% (inactive) | 3.54
37 | COc1ccccc1N1CCN(CC(=O)NCCc2ccc(S(N)(=O)=O)cc2)CC1 | -0.9% (inactive) | 3.52
38 | Cc1ccc(C)c(NC(=S)NNC(=O)c2csc(C)c2)c1 | -2.09% (inactive) | -14.4
39 | CCOC(=O)C1(C)NC(c2ccco2)C2C(=O)N(c3ccccc3)C(=O)C21 (stereo not given) | -2.53% (inactive) | -16.9
40 | Cc1ccc(C2CC(c3cccc(NS(C)(=O)=O)c3)=NN2S(C)(=O)=O)cc1 (stereo not given) | 4.24% (inactive) | 6.73
41 | CC1(C)CC(=O)c2cnc3nc4ccccc4n3c2C1 | 16.6% (inactive) | -7.45
42 | CCC(C)(C)c1ccc(OCC(=O)N(C)C)c(C(C)(C)CC)c1 | 79.9% (active) | 14.1
43 | Cc1ccc(Nc2ccccc2N)cc1 | 48.4% (inactive) | 33.4
44 | COc1ccc(-c2ccc(CNCCCN3CCOCC3)o2)cc1Cl | 6.85% (inactive) | 12.6

Row | Compound | inhibition [1] | inhibition (mutant strain inhibition) [%]
45 | O=C(Nc1ccc2ccccc2c1)Nc1ccc2snnc2c1 | 88.1% (active) | 77.8
46 | CCOc1cc(N2CCOCC2)c(OCC)cc1NC(=O)C1=NN(c2cccc(C)c2)C(=O)CC1 | -2.98% (inactive) | 16.4
47 | Cc1cc([N+](=O)[O-])nn1CCCC(=O)Nc1cccnc1Cl | -5.91% (inactive) | -23.5
48 | COc1ccc(Cl)cc1N(CC(=O)N1CCCCC1)S(C)(=O)=O | 11.8% (inactive) | 0.08
49 | C/C(=N\NC(=S)NCc1ccccc1)c1ccc(Cl)cc1 | 31.1% (inactive) | 21.1
50 | COc1ccccc1CSc1nc2ccccc2[nH]1 | -4.85% (inactive) | -2.06
51 | O=C(Nc1ccccc1C(=O)O)c1cc(S(=O)(=O)N2CCCCC2)cs1 | 1.49% (inactive) | -6
52 | COC(=O)c1sc(NC(=O)c2csc3c2CCCC3)nc1C | 16.5% (inactive) | 0.86
53 | COc1cccc(-c2cnc(OC(C)(C)C)nc2OC(C)(C)C)c1 | 84.1% (active) | 27.8
54 | COc1cccc(CC2(CO)CCN(Cc3cnc(-c4cccc(C)c4)nc3)CC2)c1 | -0.71% (inactive) | -25.4
55 | CC(C)(C)NC(=O)CN1CCC(NC(=O)C23CC4CC(CC(C4)C2)C3)CC1 | -5.35% (inactive) | -4.48
56 | Cc1ccccc1CSc1nnc(-c2ccccc2)c(=O)[nH]1 | 12.9% (inactive) | -13.6
57 | NC(=O)c1sc2nc3c(c(-c4ccccc4)c2c1N)CCC3 | -6.05% (inactive) | -18.6
58 | OCCC#Cc1ccc(CN2CCN(Cc3ccsc3)C(CCO)C2)cc1 (stereo not given) | 2.66% (inactive) | -0.56
59 | CCOc1ccc2c(c1)C(c1ccc(C)cc1)=NNC(c1ccc(C)cc1)=N2 | 45.3% (inactive) | 35.7
60 | CCCOc1ccc(N/C=C/C(=O)C(C)(C)C)cc1 | -11.3% (inactive) | -8.28
61 | COc1ccc(NC(=S)NCCNC(C)=O)cc1 | 3.42% (inactive) | 8.02
62 | CCc1cc(-c2n[nH]c(=S)n2CC(C)C)cs1 | 66.2% (active) | -0.18
63 | O=C(CCCn1c(=O)c2sccc2n(CC(=O)NCC2CCCO2)c1=O)NCc1ccco1 (stereo not given) | 2.48% (inactive) | 3.2
64 | CCCc1cc(-c2n[nH]c(=S)n2Cc2ccccc2)cs1 | 65.6% (active) | 36.1
65 | COc1ccccc1NC(=S)N1CCC(NC(=O)C23CC4CC(CC(C4)C2)C3)CC1 | -5.17% (inactive) | 19
66 | O=C(N/N=C/c1ccccn1)c1ccc(S(=O)(=O)N2CCCCCC2)cc1 | 2.23% (inactive) | 0.85

Row | Compound | inhibition [1] | inhibition (mutant strain inhibition) [%]
67 | CCOC(=O)c1cnc2[nH]c3ccccc3n2c1=O | 2.43% (inactive) | -12.9
68 | O=C(c1cc(Cl)cc(Cl)c1)N1CCC(=O)N(C(COCc2ccccc2)Cc2ccccc2)CC1 (stereo not given) | 71.4% (active) | 11.6
69 | Cc1ccc(COc2ccc(/C=N/NC(=O)CN3CCCCC3)cc2)cc1 | 0.04% (inactive) | -4.75
70 | c1ccc(Nc2nc(-c3ccncc3)cs2)nc1 | 23.8% (inactive) | 27.6
71 | C/C(N)=C(/C#N)C(=O)COC(=O)CNS(=O)(=O)c1ccc(C)cc1 | -9.23% (inactive) | 5.26
72 | COc1ccc(C(=O)NNC(=O)c2cc(C)[nH]n2)cc1 | -20% (inactive) | -23.8
73 | N#CC1(C#N)C(C(=O)C23CC4CC(CC(C4)C2)C3)C12CCOCC2 (stereo not given) | 21.5% (inactive) | 11.6
74 | CCCN(CC(=O)Nc1ccc(OC)c(OC)c1)CC(=O)Nc1ccc(F)c(F)c1F | 4.56% (inactive) | 28.4
75 | COc1ccc(CNC(=O)CN2CCC(n3nnc4cc(F)ccc43)CC2)cc1 | 3.98% (inactive) | -18.3
76 | CC(=O)Nc1ccc(CN2CCN(Cc3ccc(F)c(F)c3)C(CCO)C2)cc1 (stereo not given) | 1.99% (inactive) | 5.61
77 | CCCCN(CC(=O)NC(C)(C)C)C(=O)C(=O)Nc1ccc2c(c1)OCCO2 | -14.6% (inactive) | 11
78 | O=C(Nc1ncccn1)c1cccs1 | 71.2% (active) | 28.9
79 | c1n[nH]c(NCc2ccc3c(c2)OCO3)n1 | 76.9% (active) | 23
80 | CCCN(CCC)c1ccc(C(O)c2nnc(-c3ccccc3)o2)cc1 (stereo not given) | 76.5% (active) | 31.6
81 | CCOC(=O)c1ccc(NC(=S)Nc2cc(C)cc(C)n2)cc1 | 12.9% (inactive) | 22.8
82 | Fc1ccc(N2N=C(c3cccs3)CC2c2ccco2)c(F)c1 (stereo not given) | 70.8% (active) | 10.1
83 | S=C(NCc1ccco1)Nc1ccc2c(c1)OCCO2 | -2.47% (inactive) | 9.66
84 | FC(F)(F)c1cc(-c2ccco2)nc(N2CCOCC2)n1 | 7.84% (inactive) | 9.26
85 | COc1cc(S(=O)(=O)N2CCOCC2)ccc1NC(=O)COc1ccc(N(C)S(=O)(=O)c2ccc(C)cc2)cc1 | 3.51% (inactive) | -4.35
